BJeLR lethal = BJeLR cell viability loss. inhibition, % (concentration not given with the values). BJeLR (HRASV12) viability, CellTiter-Glo ATP luminescence, 48 h. 300,000 tested, 0.17% active; in the data active = inhibition above about 50%; inconclusive = no clear call, values can overlap the other calls
BoNT-A LC inh2 = blocks Botulinum neurotoxin A light chain protease | 360,000 tested, 0.17% active | multiplex microsphere protease substrate cleavage, flow cytometry | inhibition, % at 10 µM; note: plate controls were buffer without enzyme for full effect and enzyme alone for no effect
Bead autofluor = counter-screen for toxin protease inhibitors: compound fluorescence; AID 624483; fluorescence intensity (test concentration not listed); 360,000 tested, 3.1% active; compound autofluorescence counterscreen, microsphere flow cytometry; hits give high values; in the data active = fluorescence intensity above about 16000; inconclusive = no clear call, values can overlap the other calls
Anthrax LF prot = anthrax lethal factor protease inhibition; P15917; multiplex microsphere protease cleavage assay, LF; inhibition, % at 10 µM; 360,000 tested, 0.12% active; AID 588501; note: plate controls were buffer without enzyme for full effect and enzyme alone for no effect
BoNT-F LC inh = inhibitors of Botulinum neurotoxin F light chain protease | Multiplex microsphere protease cleavage assay, flow cytometry | inhibition, % at 10 µM | 360,000 tested, 0.22% active | AID 588497; in the data active = inhibition above about 35%, passing the limit was not always enough; inconclusive = no clear call, values can overlap the other calls; note: plate controls were buffer without enzyme for full effect and enzyme alone for no effect
BoNT-A LC CP1 = inhibitors of Botulinum neurotoxin A light chain protease; shares compounds with BoNT-F LC inh; inhibition, % at 10 µM; 720 tested, 3% active; multiplex microsphere protease assay, flow cytometry; in the data active = inhibition above about 32%
BoNT-F LC CP1 = BoNT/F light chain protease inhibition | shares compounds with BoNT-F LC inh | multiplex microsphere protease cleavage assay, flow cytometry | 720 tested, under 10 active | AID 602140 | inhibition, % at 10 µM; call rule not given here
LF protease CP1 = inhibitors of Bacillus anthracis lethal factor protease; 720 tested, under 10 active; multiplex microsphere protease cleavage assay, LF; inhibition, % at 10 µM; AID 602142; shares compounds with BoNT-F LC inh; call rule not given here
Numbers without * were called inactive; ? = inconclusive; . = not tested or not shown; + = active, no number. Sampled rows, rich in hits. Any-hit rate of the full collection: about 3.5%. Cut-off read from the data, not from the text of the source, unless noted: active = inhibition above about 30%; inconclusive = no clear call, values can overlap the other calls; inactive = below that.

SMILES	BJeLR lethal	BoNT-A LC inh2	Bead autofluor	Anthrax LF prot	BoNT-F LC inh	BoNT-A LC CP1	BoNT-F LC CP1	LF protease CP1
CCn1ccnc1CN1CCN(CC=C(C)C)C(CCO)C1 (configuration not stated)	-3	4	2683	-1	48*	0	-4	-1
O=c1c(/C=C(\O)c2ccccc2)nc2ccccc2n1-c1ccccc1	-8	61*	17938*	41*	+	40*	36*	32*
NC(=O)C(c1ncc(C(F)(F)F)cc1Cl)c1c(Cl)cccc1Cl (configuration not stated)	7	?	?	?	48*	0	-3	5
CS(=O)(=O)NCCSCc1c(F)cccc1Cl	0	0	2553	1	-2	.	.	.
O=C(CCC(=O)N1CCN(c2ccc(F)cc2)CC1)N1CCN(c2ccc(F)cc2)CC1	-8	1	3564	12	41*	-2	-11	2
Cc1ccc(NC(=O)COC(=O)c2ccc(C)c(S(=O)(=O)N3CCOCC3)c2)cc1	.	-5	5354	-10	-18	.	.	.
O=C(Nc1cccc(Cl)c1)c1csc(-c2ccccc2)n1	-7	-3	11878	5	-12	.	.	.
CS(=O)(=O)Nc1ccccc1C(=O)Nc1cccc(Cl)c1	6	?	5367	8	53*	0	-1	3
CS(=O)(=O)N(CC(=O)NCCSC1CCCCC1)c1ccc2c(c1)OCO2	3	0	2114	1	3	.	.	.
COCc1nnc(NC(=O)CCCCCN2C(=O)c3ccccc3C2=O)s1	4	-1	11439	-2	-8	.	.	.
CC(CCc1ccco1)NC(=O)Cn1ncc2c1-c1ccccc1OC2 (configuration not stated)	4	0	4353	1	4	.	.	.
CCOc1ccccc1Nc1nc(-c2sc(C)nc2C)cs1	8	7	4650	2	41*	0	-1	-4
O=C(Nc1ccccc1)OC1CCCCc2cccnc21 (configuration not stated)	6	?	3832	30*	?	1	2	-2
O=S1(=O)CC(NCc2ccccc2)C(Nc2ccccc2)C1 (configuration not stated)	15	?	9396	-7	-19	.	.	.
Brc1cccc(OCCCCN2CCCCC2)c1	-9	4	2936	-2	35*	0	5	3
CCOC(=O)C1CCN(C(=O)Nc2ccc(OCc3ccccc3)cc2)CC1	-13	-4	3889	31*	?	0	0	-4
CCCCCCCCN1C(=O)[C@H](CC(=O)N2CCSCC2)C[C@@]2(C(=O)OC)CCCCC=C12	.	0	6168	-2	-2	.	.	.
CCCCCCSc1nc(O)c(C2OC(=O)c3c2ccc(OC)c3OC)c(=O)n1-c1ccccc1 (configuration not stated)	12	0	2941	-2	-1	.	.	.
Cc1nn(Cc2ccc([N+](=O)[O-])cc2)c(=O)n1N(C)c1ncc(C(F)(F)F)cc1Cl	-1	0	4593	-4	38*	1	3	0
O=C(Nc1cnn(Cc2ccc(Cl)cc2Cl)c1)c1cc(-c2cccs2)on1	4	0	8281	1	-9	.	.	.
Cc1ccc(-c2nc3cc(Br)cnc3nc2-c2ccc(C)cc2)cc1	-29	46*	4410	22	7	24	11	13
Cc1cc(=O)[nH]c(-c2cccnc2)n1	-6	-1	3595	-7	2	.	.	.
C=CCn1cnc2c(oc3ccccc32)c1=O	8	3	3046	35*	7	-2	-3	-3
Cc1cc(C(=O)Nc2ccc(S(=O)(=O)Nc3onc(C)c3C)cc2)c(C)o1	2	30*	10628	-21	42*	0	0	-1
Cc1cc2c(sc3c(C)ccc(C)c32)c(C)n1	2	-2	3844	29	?	-1	-2	-3
CCCCn1c(SCC(=O)OCC)nc2c1c(=O)[nH]c(=O)n2C	-11	-1	5531	-9	0	.	.	.
COc1ccc(C2=NN(C(=O)CN3CCCC3)C(c3ccc(OC)cc3)C2)cc1 (configuration not stated)	-7	2	4751	34*	57*	-1	-7	-1
